Bioassay records from PubChem.
IDE cell inh = cellular human IDE inhibition; hit rate 0.41% among 320,000; HEK cells, FAbetaB cleavage, fluorescence polarization; inhibition, % at 5.59 µM; P14735;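 active means percent inhibition above the average of all tested compounds plus 3 SD, set per screening campaign, cut at about 16% in these data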;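 further: IDE supplied by intact live HEK cells; FP after avidin binding of uncleaved biotin substrate so inhibition keeps polarization high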
TPT1 inh = inhibitors of Candida albicans tRNA 2'-phosphotransferase TPT1; hit rate 0.81% among 300,000; recombinant caTPT1, FP RNA substrate dephosphorylation; AID 1962; inhibition, % at 5 µM;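 active means inhibition above the mean of all tested compounds plus 3 SD, set per screening campaign, cut at about 24% in these data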
IDE cell activ = boosts human insulin-degrading enzyme activity in HEK cells. P14735. FAbeta-B cleavage, fluorescence polarization; 0% vehicle, 100% cell-free pure enzyme wells. activation, % at 5.96 µM. hit rate 0.073% among 340,000. AID 493087;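 active means activation above the mean of all tested compounds plus 3 SD, set per screening campaign, cut at about 17% in these data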
HNF4A DNA FP = change in binding of human HNF4 alpha to DNA | HNF4a-FITC DNA binding, fluorescence polarization, 1 h | activity change, % at 10 µM | hit rate 0.3% among 360,000 | AID 1224865; in the data active means activity change above about 30%, passing the limit was not always enough
Target sequence (P41235 whole entry, looked up): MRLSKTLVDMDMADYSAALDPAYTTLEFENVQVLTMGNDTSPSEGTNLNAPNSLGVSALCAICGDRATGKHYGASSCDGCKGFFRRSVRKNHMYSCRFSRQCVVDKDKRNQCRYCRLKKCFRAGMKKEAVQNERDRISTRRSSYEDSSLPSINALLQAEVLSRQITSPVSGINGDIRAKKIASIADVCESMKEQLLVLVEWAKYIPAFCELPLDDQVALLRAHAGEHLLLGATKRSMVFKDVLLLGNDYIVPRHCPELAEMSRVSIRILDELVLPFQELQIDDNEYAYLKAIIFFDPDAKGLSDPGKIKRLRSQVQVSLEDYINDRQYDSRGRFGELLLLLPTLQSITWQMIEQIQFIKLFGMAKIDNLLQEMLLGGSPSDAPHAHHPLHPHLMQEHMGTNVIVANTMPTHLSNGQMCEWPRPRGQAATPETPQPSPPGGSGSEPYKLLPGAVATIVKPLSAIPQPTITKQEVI
CRFBP-R2 agonist = agonists of human CRF-binding protein/CRF-R2 receptor complex; HEK293 CRF-R2/CRF-BP, calcium dye fluorescence (FLIPR); percent of saturating CRF peptide response; activation, % at 13.2 µM; hit rate 0.46% among 350,000; AID 588473;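 active means activation of at least 50%, plus an integration ratio under a set limit after plate pattern correction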
IDE inh confirm = cellular human IDE inhibition, confirmation. inhibition, % at 5.59 µM. HEK cells, FAbetaB cleavage, fluorescence polarization. hit rate 51% among 1,200. shares compounds with IDE cell inh;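 active means mean inhibition across triplicate wells above the cutoff set by the earlier primary insulin-degrading enzyme screen, cut at about 16% in these data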
HEK cytotox = kills HEK cells in IDE inhibitor counter-screen; shares compounds with IDE cell inh; HEK293 cytotoxicity, ATP luminescence; inhibition, % at 5.59 µM; hit rate 28% among 1,200; AID 449730; in the data active means inhibition above about 22%
Each line names hits and unclear results; the compound was inactive in the other large screens (follow-up assays come after a bar, where shown). Most compounds without a hit are left out; they make up all but 1.4% or so of the library.

CCCCCCNC(=O)N[C@H](C(=O)NCCC[C@H]1CN2C(=NC[C@H]2C)N1CCC(c1ccccc1)c1ccccc1)C(C)O (some centres not stated)	IDE cell inh 16.4 (no result: HNF4A DNA FP, CRFBP-R2 agonist) | IDE inh confirm inactive | HEK cytotox 37.7
Cc1ccc(C(=O)/C=C/c2cc(Br)cc(Br)c2O)o1	IDE cell inh 16.5 | IDE inh confirm 26.5 | HEK cytotox inactive
O/C(=C\c1nc2ccccc2[nH]1)c1cccs1	none
COc1cc(/C=C/c2nc3ccccc3s2)cc(OC)c1O	IDE cell inh 142 | IDE inh confirm 103 | HEK cytotox inactive
O=C(CNC(=O)C12CC3CC(CC(C3)C1)C2)OCc1ccc(F)cc1Cl	none (no result: TPT1 inh)
COc1ccc(C(=O)N/C(=C/c2cccs2)C(=O)NN)cc1OC	IDE cell inh 22 | IDE inh confirm inactive | HEK cytotox inactive
Cn1c(/C=C/c2cccc(Br)c2)nc2ccccc2c1=O	IDE cell inh 19 | IDE inh confirm inactive | HEK cytotox inactive
Cc1cc(C)cc(C(=O)Nc2ccc(NC(=O)c3cccs3)cc2)c1	IDE cell inh 19 | IDE inh confirm inactive | HEK cytotox inactive
CCOCCCNc1ncnc2c1[nH]c1ccccc12	IDE cell inh 21.2 | IDE inh confirm inactive | HEK cytotox 37.6
O=C(NCCC1=CCCCC1)Nc1ccc2nsnc2c1	IDE cell inh 31 | IDE inh confirm 17 | HEK cytotox inactive
O=c1c2cc(F)ccc2sn1-c1ccc(F)cc1	IDE cell inh 35 (no result: TPT1 inh) | IDE inh confirm 18 | HEK cytotox 42
COC(=O)c1ccc2c(c1)C(C)(C)C(/C=C/c1ccc(O)cc1)=[N+]2C	IDE cell inh 16.2, HNF4A DNA FP 41.4, CRFBP-R2 agonist 51.2 | IDE inh confirm 20.6 | HEK cytotox 122.0
COc1ccc2c(c1)C1=NN(/C(C)=C/C(C)=O)C(c3ccc(F)cc3)C1CC2 (configuration not stated)	none
NC(Cc1ccc(Cl)cc1)c1csc(NC(=O)NCC2CCCCC2)n1 (configuration not stated)	none (no result: IDE cell inh, TPT1 inh, IDE cell activ, CRFBP-R2 agonist)
COc1ccc(C2CC(c3cccs3)=NN2C(=O)CSc2nc(=O)n3ccccc3n2)cc1 (configuration not stated)	IDE cell inh 17 | IDE inh confirm inactive | HEK cytotox inactive
CC(C)(C)NC(=O)CSc1nc(-c2ccc(F)cc2)cs1	IDE cell inh 16 | IDE inh confirm inactive | HEK cytotox inactive
O=C(c1ccc(N2CCCC2=O)cc1)N1CCN(c2cccc(C(F)(F)F)c2)CC1	none (no result: IDE cell inh, TPT1 inh)
CCC(=O)c1ccc(OCC(=O)OC(C)C(=O)NCc2ccc3c(c2)OCO3)cc1 (configuration not stated)	none
CCc1ccc2cc(F)cc(F)c2n1	none (no result: IDE cell inh, TPT1 inh, IDE cell activ, CRFBP-R2 agonist)
Cc1sc2ncnc(N3CCC(C(=O)Nc4nnc(SCc5ccccc5F)s4)CC3)c2c1C	none
CCn1c(COc2c(C)cccc2C)nnc1SCC(=O)N1CCN(c2ccccc2)CC1	none
COc1ccccc1NC(=O)N1CCN(c2cc(-c3ccccc3)nc3ncnn23)CC1	IDE cell inh 19 | IDE inh confirm inactive | HEK cytotox 23
COc1ccc(C(=O)N2CCOCC2)cc1Br	none
CCn1c(SCC(=O)Nc2ccc(OC)cc2)nc2c(c1=O)SCC2	none
C=CCNc1ncnc2c1[nH]c1ccc(Cl)cc12	IDE cell inh 30 | IDE inh confirm inactive | HEK cytotox 47
O=C(c1ccco1)N1CCN(c2ccnc3cc(Cl)ccc23)CC1	IDE cell inh 26 | IDE inh confirm 18 | HEK cytotox inactive
Cc1ccc([C@@H]2CC=C(C(=O)O)[C@H](c3ccccc3F)N2S(=O)(=O)c2ccccc2C)cc1	none (no result: TPT1 inh)
COc1cc(/C=C(/C#N)c2nc3ccccc3[nH]2)ccc1OC(=O)c1ccco1	IDE cell inh 67.3 | IDE inh confirm 142.3 | HEK cytotox inactive
CC(=O)Nc1ccc(C=NNc2ccc([N+](=O)[O-])cn2)cc1	none (no result: IDE cell inh, TPT1 inh)
Cc1c(NC(=O)/C(C#N)=C/c2ccc(-c3ccc(Cl)cc3)o2)c(=O)n(-c2ccccc2)n1C	IDE cell inh 64 | IDE inh confirm 40 | HEK cytotox inactive
COc1ccc(S(=O)(=O)N2CCCC(C(=O)NCc3ccco3)C2)cc1OC (configuration not stated)	none
COc1ccc(NC(=O)C2(C)Cc3c(-c4cccc(NC(C)=O)c4)ccnc3O2)cn1 (configuration not stated)	none (no result: IDE cell inh, TPT1 inh, IDE cell activ, CRFBP-R2 agonist)
Cc1oc(-c2cccc(Cl)c2)nc1CS(=O)(=O)CC(=O)NC1CCCC1	none
Cc1ccc(-c2cc(=O)c3cc(F)ccc3[nH]2)cc1	none
C=CCNc1ncnc2c1[nH]c1ccccc12	none
CC(=O)COc1c(-c2ccco2)oc2ccccc2c1=O	none (no result: IDE cell inh, TPT1 inh)
O=C(O)CCCN1C(=O)/C(=C/c2ccncc2)SC1=S	none
Fc1ccc2[nH]c3c(N4CCN(c5ccccc5)CC4)ncnc3c2c1	IDE cell inh 50.4 | IDE inh confirm 33.5 | HEK cytotox 55.1
COc1cccc(-c2cnc(C(O)c3ccc(C(C)(C)C)cc3)[nH]2)c1 (configuration not stated)	none (no result: IDE cell inh, TPT1 inh, IDE cell activ, CRFBP-R2 agonist)
N#CC1=C(N)Oc2cc(N)ccc2C1c1cccc(F)c1 (configuration not stated)	none
CCOC(=O)c1c(C)n(-c2ccc(C)cc2)c2ccc(OCC(O)CNCCCO)cc12 (configuration not stated)	IDE cell inh 17.0 | IDE inh confirm inactive | HEK cytotox inactive
CCOC(=O)N1CCN(c2ncnc3c2[nH]c2ccc(OC)cc23)CC1	IDE cell inh 41.1 | IDE inh confirm 26.2 | HEK cytotox inactive
CN(C)CCCN1C(=O)c2cccc3cccc(c23)C1=O	none
O=C(Cc1ccc(F)cc1)Nc1c(C(=O)N2CCN(c3ncccn3)CC2)oc2ccccc12	none
COc1cccc(/C=C(/C#N)c2ccc(F)cc2)c1OCc1cccc(C(=O)O)c1	none
N#Cc1ccccc1Cn1cc(/C=C/[N+](=O)[O-])c2ccccc21	IDE cell inh 16 | IDE inh confirm inactive | HEK cytotox 85
COc1cc(/C=c2\s/c(=C(/C#N)C(=O)N3CCCC3)n(-c3ccccc3)c2=O)ccc1O	IDE cell inh 28, CRFBP-R2 agonist 67 | IDE inh confirm 152 | HEK cytotox 29
CCOc1ccc2[nH]c3c(NCCc4ccc(OC)c(OC)c4)ncnc3c2c1	IDE cell inh 17.4 | IDE inh confirm inactive | HEK cytotox 40.9
O=[N+]([O-])c1ccc(S(=O)(=O)N/N=C/c2ccsc2)cc1	none (no result: IDE cell inh, TPT1 inh)
O=c1oc2ccc(Br)cc2cc1-c1nc2ccccc2o1	IDE cell inh 20 | IDE inh confirm 73 | HEK cytotox inactive
O=C(NCC(c1ccco1)N1CCCC1)c1cc2ccccc2s1 (configuration not stated)	none (no result: TPT1 inh)
CCN(CC(=O)Nc1c(F)cccc1F)C(=O)CNC(=O)c1ccc(C)s1	none
CCOC(=O)[C@]12CCC=C1N(Cc1cccc3ccccc13)C(=O)[C@H](CC(=O)NCCc1ccccc1OC)C2	none (no result: IDE cell inh, TPT1 inh, IDE cell activ, CRFBP-R2 agonist)
COc1ccc2[nH]cc(C=O)c2c1	none
CCCc1cc(=O)oc2c3c(cc(OCC(=O)NCc4ccncc4)c12)OC(C)(C)CC3	IDE cell inh 22.8 | IDE inh confirm inactive | HEK cytotox 25.2
